Compound activity: PubChem, National Center for Advancing Translational Sciences (NCATS)
Rows were chosen to be rich in hits. Some 11% of all compounds tested hit in one or more screens of this group.
IMPase Li inh: membrane-permeable IMPase blocker, potentiated with lithium | CHO-M1 cells, IP1 TR-FRET (IP-One), carbachol + lithium | Potency, µM (highest dose often 59.4 µM), actives largely listed as inhibitors | actives 0.35% (n = 210,000); active means well fitted curve in the direction sought with a large enough effect; inconclusive means small, poorly fitted or top-dose-only effect, or another doubt; inactive means no such curve, though single readings can be large; an effect the other way counts as inactive or inconclusive;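 further: IP1 builds up when IMPase is blocked and the TR-FRET signal falls; nearly all actives have a fitted effect of over 50% in size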
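Concentration–response in CHO-M1 cells, lithium-potentiated; 30 min at 37C. IP1 detected by competitive TR-FRET after 10 min lysis at RT. Hill-fitted AC50.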
IMPase inh: IMPase inhibition in cells | P97697 | CHO-M1 cells, IP1 accumulation, HTRF TR-FRET ratio | inhibition (IP1 accumulation), % at 46.1 µM | 120,000 tested, under 10 active | AID 901; active means well fitted curve in the direction sought with a large enough effect in the signal ratio, not every such curve was filed as active; inconclusive means small, poorly fitted or top-dose-only effect, or a change in a side signal; inactive means no such curve, though single readings can be large or run the other way; the % refers to the signal ratio;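 further: cells stimulated with carbachol in lithium chloride buffer; higher means more IMPase inhibition seen as more IP1 and lower FRET ratio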
Target sequence (P97697 whole entry, looked up): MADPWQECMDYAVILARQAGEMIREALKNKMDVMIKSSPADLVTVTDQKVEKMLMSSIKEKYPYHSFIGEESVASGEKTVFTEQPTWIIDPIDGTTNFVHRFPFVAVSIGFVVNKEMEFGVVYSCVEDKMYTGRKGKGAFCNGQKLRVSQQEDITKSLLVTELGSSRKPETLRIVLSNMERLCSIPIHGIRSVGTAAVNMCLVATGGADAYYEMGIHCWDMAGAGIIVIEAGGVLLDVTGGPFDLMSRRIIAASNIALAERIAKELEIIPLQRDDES
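Cellular IMPase inhibition is scored as a rise in cytosolic IP1, detected by competitive TR-FRET between d2-labelled IP1 and a europium anti-IP1 antibody. M1-expressing CHO cells were stimulated with carbachol for 30 min at 37C, with lithium (50 mM LiCl) present in the buffer.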
ALDH1A1 block: blocks purified human ALDH1A1 activity | Potency, µM (titrated, usually from 75.3 µM), most hits filed as inhibitors | P00352 | actives 7.3% (n = 220,000) | Purified ALDH1A1, NADH fluorescence, propionaldehyde substrate
ALOX12 inhib: inhibitors of human 12-lipoxygenase (ALOX12). purified 12-hLO, xylenol orange hydroperoxide absorbance. Potency, µM (doses to about 57.1 µM), most hits filed as inhibitors. AID 1452. actives 0.12% (n = 150,000). P18054; active means well fitted curve in the direction sought with a large enough effect; inconclusive means small, poorly fitted or top-dose-only effect, or another doubt; inactive means no such curve, though single readings can be large; an effect the other way counts as inactive or inconclusive; further: nearly all actives have a fitted effect of over 55% in size
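Hydroperoxide formation by human 12-lipoxygenase from 40 uM arachidonic acid was followed colorimetrically via ferric-xylenol orange complex, using the 573/405 nm absorbance ratio. Enzyme concentration was 150 nM, with 30 min reaction at room temperature.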
HPGD inh: inhibitors of human 15-hydroxyprostaglandin dehydrogenase (HPGD). Potency, µM, hits mostly inhibitors. purified HPGD, NADH fluorescence kinetic, PGE2 substrate. actives 4.3% (n = 150,000). P15428
Target sequence (P15428 whole entry, looked up): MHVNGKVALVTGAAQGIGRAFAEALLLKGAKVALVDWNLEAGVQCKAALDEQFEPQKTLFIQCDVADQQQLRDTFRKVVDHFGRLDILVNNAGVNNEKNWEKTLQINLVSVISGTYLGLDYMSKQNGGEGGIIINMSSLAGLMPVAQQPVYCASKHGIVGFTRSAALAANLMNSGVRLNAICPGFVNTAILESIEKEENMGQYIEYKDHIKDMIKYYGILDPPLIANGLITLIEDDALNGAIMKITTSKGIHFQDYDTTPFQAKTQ
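NADH formation kinetics: reaction with 30 uM PGE2 and 1 mM NAD+ (final), 20 nM enzyme, Tris-HCl pH 8 with Tween 20, after 15 min compound preincubation at room temperature. Fluorescence change, last versus first of five reads.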
PNC assembly inh: inhibitors of perinucleolar compartment assembly | activity change (PNC), negative = inhibition, % at 10 µM | actives 3.1% (n = 140,000) | PC3M PTB-GFP, PNC prevalence imaging, 16 h; stronger effect = lower value | AID 2417;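 active means readout at or below -70, meaning at least 70% loss of cells showing the perinucleolar compartment, a nuclear body marking cancer cells; inconclusive means readout between -30 and a set limit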
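PC3M cells stably expressing PTB-GFP, 750–1000 cells/well, treated 16 h at 37 °C with compound (23 nl of library stock), in duplicate. After paraformaldehyde fixation and Hoechst stain, imaged at 20x; PNC prevalence scored by image analysis.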
Each line names hits and unclear results; the compound was inactive in the other large screens. Unless noted, the call rests on the fitted dose curve; in most records, active means well fitted inhibition curve with a large enough effect (not every such curve was filed as active); inconclusive means small, poorly fitted or top-dose-only effect, or another doubt; inactive means no such curve, though single readings can be large or run the other way.

Cc1ccc(C(=O)OCC(=O)Nc2sc3c(c2C#N)CCC3)cc1	ALDH1A1 block 25µM (no result: IMPase inh)
O=[N+]([O-])c1cc2c(cc1/C=N/n1c(-c3ccccc3)n[nH]c1=S)OCO2	ALDH1A1 block 12.6µM, HPGD inh 3.16µM, PNC assembly inh inconclusive
COc1ccc(C(=O)Nc2cccc(C(C)=O)c2)c(OC)c1OC	ALDH1A1 block inconclusive
Nc1ccc(C(=O)c2ccccc2C(=O)O)cc1Cl	PNC assembly inh -107.2
Cc1ccc(NS(=O)(=O)c2ccc(Cl)s2)cc1S(=O)(=O)N(C)C	ALDH1A1 block 3.2µM (no result: IMPase inh)
Cc1ccc2cc(C(c3nnnn3C3CCCC3)N3CCN(c4ccc(F)cc4)CC3)c(=O)[nH]c2c1 (centres undefined)	ALDH1A1 block 11µM
Cc1cc(C)cc(Oc2ccccc2C=O)c1	none
O=C(CSc1cccc2cccc(Cl)c12)OCC(=O)N1CCN(C(=O)c2ccco2)CC1	IMPase Li inh 10µM, ALDH1A1 block 11µM, HPGD inh inconclusive
C[C@H]1CC[C@H]2C(=O)N3[C@H](c4ccc(Br)cc4)[C@@H](C)CC[C@H]3C(=O)N2[C@@H]1c1ccc(Br)cc1	none (no result: IMPase Li inh, IMPase inh, ALOX12 inhib, HPGD inh, PNC assembly inh)
COc1ccc(C2c3sc(=O)[nH]c3SC3C(=O)N(c4ccccc4)C(=O)C32)cc1 (centres undefined)	ALDH1A1 block 22µM, PNC assembly inh inconclusive
O=C(c1ccco1)N1CCN(c2ncnc3scc(-c4ccccc4)c23)CC1	ALDH1A1 block 11.2µM
O=C(c1ccc2c(c1)OCO2)N1CCN=C1SCc1ccccc1	ALDH1A1 block 11.2µM, HPGD inh inconclusive
Cc1ccc(C2C(C#N)=C(N)SC(N)=C2C#N)o1	IMPase Li inh inconclusive, ALDH1A1 block inconclusive, HPGD inh inconclusive
CC1=C(C(N)=O)C(c2cccs2)NC(=S)N1 (centres undefined)	ALDH1A1 block inconclusive (no result: IMPase inh, ALOX12 inhib, HPGD inh, PNC assembly inh)
CN(C)S(=O)(=O)c1cccc(NC(=O)COC(=O)/C=C/c2ccc(Br)o2)c1	ALDH1A1 block 8.91µM (no result: IMPase Li inh, IMPase inh, ALOX12 inhib, HPGD inh, PNC assembly inh)
CCOC(=O)C[n+]1c(C)sc2ccc(OC)cc21	ALDH1A1 block 6.3µM, HPGD inh 20µM
Cc1cccc(N2C(=O)CC(Sc3nc(C)cc(C)n3)C2=O)c1 (centres undefined)	ALDH1A1 block inconclusive
CCC(C(=O)O)C1CCC(C)C(C(C)C(O)C(C)C(=O)C(CC)C2OC3(C=CC(O)[C@@]4(CC[C@](C)(C5CC[C@@](O)(CC)C(C)O5)O4)O3)C(C)CC2C)O1 (some centres undefined)	none (no result: IMPase inh, PNC assembly inh)
O=C(N=Nc1ccc(NOC(=O)c2ccccc2Br)cc1)c1ccccc1O	ALDH1A1 block 22µM (no result: IMPase inh, ALOX12 inhib, HPGD inh, PNC assembly inh)
CCOc1ccc(NC(=O)C2CCC(CNS(=O)(=O)c3ccc(Br)s3)CC2)cc1 (centres undefined)	none (no result: IMPase Li inh, ALDH1A1 block, ALOX12 inhib, HPGD inh, PNC assembly inh)
Cc1ccc(-n2c(N)c(C(=O)N3CCCCC3)sc2=S)cc1	ALDH1A1 block 10µM, HPGD inh 10µM, PNC assembly inh inconclusive
CCOc1ccccc1N(CC(=O)OC)S(C)(=O)=O	PNC assembly inh -106
Cc1cc(Br)c(OCC(=O)NN)c2c1CCC2	ALDH1A1 block 2µM (no result: IMPase Li inh, IMPase inh, ALOX12 inhib, HPGD inh, PNC assembly inh)
CCOCCCNC(=O)C(c1ccc(OC)cc1)N(Cc1cccs1)C(=O)c1ccccc1O (centres undefined)	ALDH1A1 block inconclusive (no result: IMPase inh, ALOX12 inhib, HPGD inh, PNC assembly inh)
COc1ccc(C2C=C(c3ccc(Br)cc3)Nc3nc(N4C(=O)CCC4=O)nn32)cc1 (centres undefined)	ALDH1A1 block inconclusive, HPGD inh inconclusive
CCC(C)(C)NC(=O)C(c1ccccc1)N(C(=O)c1csnn1)C1CC1 (centres undefined)	none
CC(=O)N[C@@H](Cc1c[nH]c2ccccc12)C(=O)OCc1cc(C(F)(F)F)cc(C(F)(F)F)c1	IMPase inh inconclusive (no result: PNC assembly inh)
CCCCC(=O)OCC(=O)Nc1ccc(C)c(F)c1	none (no result: IMPase inh, ALOX12 inhib, HPGD inh, PNC assembly inh)
COCCn1c(NC(=S)NC(=O)C2CC2)cc(=O)[nH]c1=O	ALDH1A1 block 0.63µM (no result: IMPase inh, ALOX12 inhib, HPGD inh, PNC assembly inh)
Cc1ccc2c(c1)C(=O)C(=O)N2CCOc1ccccc1	ALDH1A1 block 1.26µM (no result: IMPase inh, ALOX12 inhib, HPGD inh, PNC assembly inh)
CN(C)S(=O)(=O)c1cccc(NC(=O)COC(=O)c2ccc(Br)o2)c1	none
COc1ccc(CNC(=O)NC2CCCCC2)cc1	PNC assembly inh inconclusive
